esBAF inh: SWI/SNF esBAF complex inhibition; mouse ES cells, Bmi1-luciferase knock-in reporter, 24 h; 100% = twice the neutral-well signal; reporter increase, % at 12.5 µM; 350,000 tested, 2% active; AID 602393; in the data active = activation above about 40%; inconclusive = no clear call, values can overlap the other calls;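 also: 0% = median of the plate's neutral control wells and 100% = double that signal; a rise in the Bmi1 reporter signal indicates esBAF inhibition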
Wnt bcat act: activates Wnt/beta-catenin signaling in a reporter cell assay. activation, % at 9.35 µM. 300,000 tested, 1.2% active. AID 743398. activator, plate reader; in the data active = activation above about 30%, passing the limit was not always enough; inconclusive = no clear call, values can overlap the other calls;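 also: 0% = neutral control wells and 100% = positive control wells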
HSF1 inhib: HSF1 inhibition. NIH3T3-HGL HSE-luciferase, MG132-induced, luminescence 8 h; hits give low values. activity change, negative = inhibition, % at 7.5 µM (by protocol). 300,000 tested, 0.77% active;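 active = more than half of replicate wells show activity change below -50%, luminescence cut by over half; inconclusive = some wells, but at most half, below -50%; inactive = no replicate well below -50%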;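 also: luciferase reports HSF-1 transcriptional activity via heat shock element; 0% = median of DMSO wells and -100% = zero luminescence signal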
HSF-1 act: increases HSF-1 driven luciferase reporter signal | NIH3T3-HGL HSF-1 luciferase reporter, MG132, 8 h; 100% = twice DMSO control signal | activation, % at 9 µM | 300,000 tested, 1.7% active | AID 504408;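 active = mean replicate activation of at least 50% with a set share of replicates each reaching 50%; inconclusive = only one of those two conditions met; inactive = mean below 50% and too few replicates reaching it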;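 also: 0% = median of the neutral control wells and 100% = twice that signal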
MITF act: MITF TRPM1 promoter activation in melanoma cells; SK-MEL-5 TRPM1-promoter luciferase, 24 h; % of positive control, neutral wells = 0; activation, % at 12.5 µM; 300,000 tested, 0.75% active;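 active = mean activation of at least 80% with every replicate also reaching 80%; inconclusive = mean reaches 80% but some replicate falls short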;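 also: 0% = neutral control wells and 100% = parthenolide positive control wells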
Active calls of the source: *; ? = inconclusive; / = not tested or not shown. Most compounds without a hit are left out; they make up all but 3.8% or so of the library.

SMILES	esBAF inh	Wnt bcat act	HSF1 inhib	HSF-1 act	MITF act
O=S(=O)(c1ccc(Cl)cc1)c1snnc1-c1ccccc1	13	/	33	66*	-82
O=C(O)CCn1[nH]c(=O)ccc1=O	-3	/	12	58*	4
Cc1cc(C(=O)CSc2ncnc3ccccc23)c(C)n1C1CC1	4	17	/	/	58
CCOC(=O)N1CCN(S(=O)(=O)c2ccc(F)c(C(=O)Nc3ccc(C(C)C)cc3)c2)CC1	/	2	28	69*	9
Cc1ccnc(NC(=O)c2cc([N+](=O)[O-])cc([N+](=O)[O-])c2)c1	/	0	2	6	-19
Cc1ccccc1OCCn1c(=O)sc2ccccc21	63*	-1	/	/	14
CCCn1nnc(NC(=O)c2cccc(OCC)c2)n1	19	10	-1	10	37
CN(C)CC(=O)N[C@@H]1CC[C@@H](CC(=O)NCc2ccc(Cl)cc2)O[C@H]1CO	7	/	/	/	/
O=C(N/N=C/c1ccc(Br)s1)c1c[nH]c2ccccc12	/	/	33	56*	46
CCCCOc1ccc(C(=O)N2CCCCCC2)cc1	12	/	2	4	3
Cc1cc(C)n(CC(O)COc2ccc(Cl)cc2Cl)n1 (stereo not drawn)	52*	5	46	64*	/
Cc1ccc(Nc2nc(N)nc(CC#N)n2)cc1	69*	/	1	8	71
Cc1ccc2nc(-c3ccc(N4C(=N)SC5CS(=O)(=O)CC54)cc3)sc2c1 (stereo not drawn)	/	/	0	2	104*
Cn1c(NCCc2ccncc2)nc2cc(-c3ccccc3)sc2c1=O	56*	-1	/	/	/
CCC(=O)NC(=S)Nc1ccc(NC(=O)c2ccc(OC)cc2)cc1	/	-1	3	-16	-13
CC(C)NC(=O)Nc1ccc2c(c1)C(=O)N([C@H](C)CO)C[C@H](C)[C@@H](CN(C)C(=O)Nc1ccc3c(c1)OCO3)OCCCC[C@H](C)O2	11	/	/	/	/
Cc1ccc(C(=O)N(CCN2CCCCC2)CC2CCCN(C3CCCC3)C2)s1 (stereo not drawn)	/	15	11	19	95*
COc1ccc2[nH]c(C(=O)Nc3cccc(C)n3)cc2c1	-25	0	25	61*	/
Cc1ccccc1CO/N=C/c1[nH]ncc1Br	/	3	-85*	-89	/
COc1ccc2c(c1)CCc1c(C(=O)N3CC4(C)CC3CC(C)(C)C4)noc1-2 (stereo not drawn)	/	/	55	84*	-1
Cc1noc(C)c1NC(=O)N(C)C[C@H]1Oc2ccc(NS(C)(=O)=O)cc2CC(=O)N([C@H](C)CO)C[C@@H]1C	-10	/	/	/	/
O=[N+]([O-])/C=C\c1ccc(N2CCCC2)c(F)c1	3	/	47	79*	-92
O=C(CSc1ccccn1)Nc1ccc2c(c1)C(=O)c1ccccc1C2=O	/	/	7	31	95*
CCCCC(=O)NC(c1ccc(C(C)C)cc1)c1ccc2cccnc2c1O (stereo not drawn)	-30	-13	-36	-43	-70
O=C(O)CCC(=O)c1ccc2c(c1)OCCCO2	5	8	0	18	/
SMILES	esBAF inh	Wnt bcat act	HSF1 inhib	HSF-1 act	MITF act
COc1cc2c(cc1NC(=O)CSc1ccc(C)cc1)oc1ccccc12	/	-2	12	15	-11
CCON1C(=O)C(C)(C)N(OCC)C(=O)C1(C)C	/	43*	-1	5	-9
C[C@H]1CN([C@@H](C)CO)C(=O)c2cc(C#Cc3cccc(F)c3)cnc2O[C@@H]1CN(C)C(=O)C1CCOCC1	4	/	/	/	/
C[C@@H]1CN([C@@H](C)CO)C(=O)c2cc(C#CC3(O)CCCC3)cnc2O[C@@H]1CN(C)C(=O)Nc1ccc2c(c1)OCO2	-4	/	/	/	/
CCNC(=O)[C@@H]1[C@@H](CO)[C@@H]2Cn3c(ccc(/C=C/c4ccccc4)c3=O)[C@H]1N2CC	-3	/	/	/	/
COc1cccc(C(=O)Oc2ccccc2/C=C\C(=O)c2cc3ccccc3o2)c1	/	152*	129	131*	-17
Brc1cccc(OCCCCn2cncn2)c1	1	1	1	-1	/
Cc1[nH]c2ccccc2c(=O)c1C(=O)/C=C/c1ccccc1	-55	-13	111	87*	-84
Cc1ccccc1-c1cnc2c(c1)C(=O)N([C@@H](C)CO)C[C@H](C)[C@@H](CN(C)Cc1ccncc1)O2	6	/	/	/	/

Screens from PubChem BioAssay.
